The text below walks through data of PubChem BioAssay (NCATS).

Molecules are shown by their SMILES. Values joined by “and” are separate entries in the source; they are usually repeats but may differ in a detail not shown here. Equal entries are not always repeated. Records with an inconclusive call do not appear. Active and inactive are the calls of the source. Unless noted, calls follow the shape of the full dose curve.

Experiment [1] can be described thus: qHTS assay for small molecule agonists of retinoid X receptor alpha signaling (AID 588544).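 As to activation: 0% = DMSO basal wells and 100% = reference agonist.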 The note with it: HEK293T RXRa-UAS-bla, beta-lactamase reporter, 18 h; 530 nm emission.
The target of experiment [2] is Retinoic acid receptor RXR-alpha (Homo sapiens) (UniProt P19793). Described as above. The note with it: HEK293T RXRa-UAS-bla, beta-lactamase reporter, 18 h; series mostly up to 76.7 µM.
Sequence of Retinoic acid receptor RXR-alpha (Homo sapiens) (P19793 whole entry, looked up): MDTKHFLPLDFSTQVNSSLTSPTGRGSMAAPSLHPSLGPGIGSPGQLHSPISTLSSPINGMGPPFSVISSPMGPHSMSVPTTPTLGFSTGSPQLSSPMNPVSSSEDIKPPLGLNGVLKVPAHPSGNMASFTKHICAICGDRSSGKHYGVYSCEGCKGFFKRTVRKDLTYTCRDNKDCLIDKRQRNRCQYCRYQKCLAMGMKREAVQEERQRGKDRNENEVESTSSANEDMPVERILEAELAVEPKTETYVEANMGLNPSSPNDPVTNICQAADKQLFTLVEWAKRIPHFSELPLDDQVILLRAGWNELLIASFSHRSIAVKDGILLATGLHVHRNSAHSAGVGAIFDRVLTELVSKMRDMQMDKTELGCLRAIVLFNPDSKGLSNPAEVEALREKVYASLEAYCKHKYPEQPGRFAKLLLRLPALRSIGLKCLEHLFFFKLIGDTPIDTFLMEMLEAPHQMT
The target of experiment [3] is Thyroid hormone receptor beta (Homo sapiens) (UniProt P10828). Kind of experiment: qHTS assay for small molecule agonists of thyroid hormone receptor beta signaling (AID 588545).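 Also: 0% = DMSO only and 100% = 10 nM T3.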 As to conditions: TR-UAS-bla GripTite HEK 293, beta-lactamase ratio, agonist mode, 18 h, percent of T3 response, DMSO as zero; series mostly up to 76.7 µM. A digest of the protocol: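 TR-UAS-bla-GripTite HEK 293 cells in medium with 2% charcoal/dextran FBS, 0.1 mM NEAA and 1 mM sodium pyruvate were treated with titrated compounds for 18 hrs at 37 C. Beta-lactamase reporter was read with CCF4 dye (ex 405, em 460/530 nm); EC50 from Hill fits.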
Sequence of Thyroid hormone receptor beta (Homo sapiens) (P10828 whole entry, looked up): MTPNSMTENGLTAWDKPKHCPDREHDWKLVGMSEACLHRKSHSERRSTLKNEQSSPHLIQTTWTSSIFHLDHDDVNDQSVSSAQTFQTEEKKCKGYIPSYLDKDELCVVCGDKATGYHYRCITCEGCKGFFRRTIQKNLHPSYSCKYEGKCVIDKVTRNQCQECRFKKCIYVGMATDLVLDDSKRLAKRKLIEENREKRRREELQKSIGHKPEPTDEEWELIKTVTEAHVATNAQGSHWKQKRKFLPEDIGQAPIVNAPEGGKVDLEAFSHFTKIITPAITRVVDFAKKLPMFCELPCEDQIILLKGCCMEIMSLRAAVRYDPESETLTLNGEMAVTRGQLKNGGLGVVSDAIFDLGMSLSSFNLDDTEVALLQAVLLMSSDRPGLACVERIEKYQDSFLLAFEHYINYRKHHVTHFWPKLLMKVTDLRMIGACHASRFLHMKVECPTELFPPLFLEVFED

Experiment [4] in a line: qHTS assay for small molecule antagonists of retinoid X receptor alpha signaling (AID 588546; active = well fitted inhibition curve with a large enough effect in the signal ratio, with a control signal flat, not every such curve was filed as active; the % refers to the signal ratio;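 also: cells stimulated with 9-cis-retinoic acid as agonist; % is scaled to controls: 0 for no effect and ±100 for the full control effect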). As to conditions: HEK293T RXRa-UAS-bla, beta-lactamase ratio, antagonist mode; measured here: W530 green channel, cytotoxicity proxy. Put shortly:
(§1)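 Beta-lactamase reporter inhibition, read as CCF4 fluorescence ratio (ex 405, em 460/530 nm) after 2 h at RT. HEK293T UAS-bla cells, 2500/well, were stimulated with 9-cis-RA at 500 or 100 nM final alongside test compound for 18 h at 37 C.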

The target of experiment [5] is Retinoic acid receptor RXR-alpha (Homo sapiens) (UniProt P19793). The experiment is described as above. As to conditions: HEK293T RXRa-UAS-bla, beta-lactamase ratio, antagonist mode. A digest of the protocol:
as §1

The target in experiment [6] is Thyroid hormone receptor beta (Homo sapiens) (UniProt P10828). Kind of experiment: qHTS assay for small molecule antagonists of thyroid hormone receptor beta signaling (AID 588547; active = well fitted inhibition curve with a large enough effect in the signal ratio, with a control signal flat, not every such curve was filed as active; the % refers to the signal ratio;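 also: cells stimulated with 0.4 nM T3 agonist during compound exposure; % is scaled to controls: 0 for no effect and ±100 for the full control effect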). As to conditions: TR-UAS-bla HEK293, beta-lactamase ratio, antagonist mode, 18 h. Put shortly:
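TR-UAS-bla GripTite HEK293 cells in 2% charcoal/dextran FBS medium were preincubated 4 h at 37 C, given compound (0.59 nM to 92 uM) plus 0.4 nM T3 (final) for 18 h, then CCF4 for 2 h at RT; Hill fit gave IC50.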

Experiment [7] has as its target Voltage-gated inwardly rectifying potassium channel KCNH2 (Homo sapiens) (UniProt Q12809). The experiment can be described thus: qHTS Assay for Small Molecule Inhibitors of the Human hERG Channel Activity (AID 588834; active = well fitted curve in the direction sought with a large enough effect; an effect the other way counts as inactive or inconclusive;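 also: top concentration of the series differs between compounds; % is scaled to controls: 0 for no effect and ±100 for the full control effect; lower thallium flux fluorescence means stronger hERG block; nearly all actives have a fitted effect of over 50% in size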). The note with it: U2OS BacMam hERG, FluxOR thallium flux fluorescence; series mostly up to 92.2 µM. A digest of the protocol:
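Concentration-response qHTS measuring drop in thallium-sensitive dye signal. U2OS cells carrying BacMam hERG; compound exposure ~10 min, then stimulation buffer and 2 min read at 1 sec intervals.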

Experiment [8] can be described thus: qHTS assay for small molecule agonists of the antioxidant response element (ARE) signaling pathway (AID 651741; active = well fitted activation curve with a large enough effect in the signal ratio; the % refers to the signal ratio; also: % of control where 0% means no effect). As to conditions: HepG2 ARE-bla reporter, beta-lactamase FRET ratio, 16 h; series mostly up to 96 µM. A digest of the protocol:
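Compounds in DMSO are pinned onto HepG2 ARE-bla cells (2,000/well) that were preincubated 5 h; plates stay 16 h at 37 C, then beta-lactamase activity is detected with LiveBLAzer B/G substrate by fluorescence.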

Experiment [9] in a line: qHTS assay for small molecule disruptors of the mitochondrial membrane potential - 1 hr assay (AID 651754). Also: % is scaled to controls: 0 for no effect and ±100 for the full control effect; nearly all actives have a fitted effect of over 35% in size. The note with it: series mostly up to 92.2 µM. A digest of the protocol:
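HepG2, 2,000 cells/well, overnight attachment; cpd or DMSO 1 hr, 37C/5% CO2; Mito-MPS dye 30 min, 37C; fluorescence monomer (490/535) and aggregate (540/590).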

The target of experiment [10] is Tumor necrosis factor (Homo sapiens) (UniProt P01375). Kind of experiment: qHTS assay to identify small molecules that stimulate Tumor Necrosis Factor-alpha (TNF-alpha) secretion (AID 651757; active = well fitted curve in the direction sought with a large enough effect in the signal ratio; the % refers to the signal ratio; also: 0% is about no effect). The note with it: Human cells, HTRF 665/615 ratio; series mostly up to 92.2 µM. Put shortly: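 Read-out is HTRF, a TR-FRET sandwich of cryptate- and XL665-labeled anti-TNF-alpha antibodies detecting cytokine secreted by THP-1 cells. Cells had been incubated with test compounds at 37 C for 17 hrs beforehand.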
Sequence of Tumor necrosis factor (Homo sapiens) (P01375 whole entry, looked up): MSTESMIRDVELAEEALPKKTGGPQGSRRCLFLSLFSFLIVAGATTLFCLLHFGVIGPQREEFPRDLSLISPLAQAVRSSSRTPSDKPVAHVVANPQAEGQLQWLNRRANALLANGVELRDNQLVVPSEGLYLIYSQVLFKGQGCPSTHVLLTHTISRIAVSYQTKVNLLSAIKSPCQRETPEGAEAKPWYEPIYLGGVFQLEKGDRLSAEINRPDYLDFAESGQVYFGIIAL

The nature of experiment [11]: qHTS assay for environmental chemicals that activate the Aryl hydrocarbon Receptor (AhR) signaling pathway (AID 651777; active = well fitted curve in the direction sought with a large enough effect; an effect the other way counts as inactive or inconclusive; also: % of control where 0% means no effect; nearly all actives have a fitted effect of over 15% in size). As to conditions: 1A2-DRE human hepatoma cells, luciferase, 24 h; activation: stronger effect = higher value. A digest of the protocol: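 AhR activation is scored as a rise in luciferase from a stable DRE–CYP1A2 promoter construct in human hepatoma cells. Treatment lasts 24 hr at 37 C; detection uses One-Glo after 30 min at room temperature.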

The target of experiment [12] is Peroxisome proliferator-activated receptor alpha (Homo sapiens) (UniProt Q07869). Kind of experiment: qHTS assay for small molecule agonists of the peroxisome proliferator-activated receptor alpha (PPARalpha) signaling pathway (AID 651778; active = well fitted curve in the direction sought with a large enough effect; an effect the other way counts as inactive or inconclusive; also: % of control where 0% means no effect). As to conditions: PathHunter PPARalpha complementation, chemiluminescence, 6 h; stronger effect = higher value. Put shortly: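 Cells plated at 2,000/well and held overnight at 37 C, 5% CO2, then compound added by pin tool for 6 hr; after PathHunter detection reagent and 60 min at room temperature, chemiluminescence from enzyme complementation was read.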
Sequence of Peroxisome proliferator-activated receptor alpha (Homo sapiens) (Q07869 whole entry, looked up): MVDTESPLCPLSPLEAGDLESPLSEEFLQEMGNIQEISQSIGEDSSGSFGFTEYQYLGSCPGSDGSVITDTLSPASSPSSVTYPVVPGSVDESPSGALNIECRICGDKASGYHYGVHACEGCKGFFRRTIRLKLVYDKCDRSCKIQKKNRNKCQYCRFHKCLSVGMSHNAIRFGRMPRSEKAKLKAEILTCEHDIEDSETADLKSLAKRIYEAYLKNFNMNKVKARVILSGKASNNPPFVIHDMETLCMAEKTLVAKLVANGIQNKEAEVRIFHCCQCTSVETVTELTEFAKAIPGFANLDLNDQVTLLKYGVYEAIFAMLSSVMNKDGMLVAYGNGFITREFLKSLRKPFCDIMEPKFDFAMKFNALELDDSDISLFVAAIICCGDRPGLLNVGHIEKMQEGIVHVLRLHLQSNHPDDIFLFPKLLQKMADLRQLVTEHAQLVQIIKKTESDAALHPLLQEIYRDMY

The nature of experiment [13]: qHTS assay for small molecule antagonists of the retinoid-related orphan receptor gamma (ROR-gamma) signaling pathway - cell viability counter screen (AID 720652; active = well fitted curve in the direction sought with a large enough effect in the repeat runs; an effect the other way counts as inactive or inconclusive;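 also: compound exposure lasted 16 hr before ATP read; % is scaled to controls: 0 for no effect and ±100 for the full control effect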). The note with it: RORgamma reporter cell line viability counter screen; series mostly up to 92.2 µM. A digest of the protocol: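 Luminescence from CellTiter-Glo after 30 min at room temperature reported cellular ATP as the cytotoxicity measure. Cells were the CHO reporter line with doxycycline-induced ROR-gamma expression, exposed to compound for 16 hr at 37 C.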

The nature of experiment [14]: qHTS assay for small molecule activators of the nuclear factor-kappa B (NF-kB) signaling pathway (AID 651749; active = well fitted activation curve with a large enough effect in the signal ratio; the % refers to the signal ratio; also: % of control where 0% means no effect). The note with it: NF-kB-bla ME-180 cells, beta-lactamase FRET ratio, 16 h; stronger effect = higher value. Put shortly: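 Screening used 2,000 ME-180 reporter cells per well exposed to pinned compound (23 nL) or DMSO; after 16 hr at 37C, beta-lactamase expression under NF-kB control was assessed through FRET.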

The nature of experiment [15]: qHTS assay for small molecule disruptors of the mitochondrial membrane potential - 5 hr assay (AID 651755). Also: % is scaled to controls: 0 for no effect and ±100 for the full control effect; nearly all actives have a fitted effect of over 40% in size. As to conditions: JC-1-type ratio dye; series mostly up to 92.2 µM. Put shortly:
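HepG2 cells, attached overnight at 37C, were exposed to compound or DMSO for 5 hr at 37C, 5% CO2. Mito-MPS dye was then added for 30 min, and fluorescence read at 490/535 nm (monomers) and 540/590 nm (aggregates).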

Experiment [16] can be described thus: qHTS assay to identify small molecules that stimulate interleukin-8 (IL-8) secretion (AID 651758; active = well fitted activation curve with a large enough effect in the signal ratio; the % refers to the signal ratio; also: 0% is about no effect). The note with it: HTRF ratio (665/615); series mostly up to 92.2 µM. A digest of the protocol:
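THP-1, 2000 cells/well; cpd 16 h, 37 C; add cryptate + XL665 anti-IL-8 Abs; RT 1-3 h; TR-FRET read.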

For experiment [17], the target named is Nuclear receptor ROR-gamma (Homo sapiens) (UniProt P51449). The experiment can be described thus: qHTS assay for small molecule antagonists of the retinoid-related orphan receptor gamma (ROR-gamma) signaling pathway (AID 651802; active = well fitted curve in the direction sought with a large enough effect; an effect the other way counts as inactive or inconclusive;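 also: luciferase reporter luminescence driven by ROR response element; % is scaled to controls: 0 for no effect and ±100 for the full control effect; nearly all actives have a fitted effect of over 60% in size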). The note with it: ROR-gamma antagonist cell reporter assay; series mostly up to 92.2 µM. Put shortly: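 CHO, TET-inducible ROR + RORE-LUC reporter, 1536-well qHTS. Compound pinned, doxycycline added, 16hr 37C/5% CO2. ONE-Glo, 30 min RT, luminescence; signal drop scored as antagonism.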
Sequence of Nuclear receptor ROR-gamma (Homo sapiens) (P51449 whole entry, looked up): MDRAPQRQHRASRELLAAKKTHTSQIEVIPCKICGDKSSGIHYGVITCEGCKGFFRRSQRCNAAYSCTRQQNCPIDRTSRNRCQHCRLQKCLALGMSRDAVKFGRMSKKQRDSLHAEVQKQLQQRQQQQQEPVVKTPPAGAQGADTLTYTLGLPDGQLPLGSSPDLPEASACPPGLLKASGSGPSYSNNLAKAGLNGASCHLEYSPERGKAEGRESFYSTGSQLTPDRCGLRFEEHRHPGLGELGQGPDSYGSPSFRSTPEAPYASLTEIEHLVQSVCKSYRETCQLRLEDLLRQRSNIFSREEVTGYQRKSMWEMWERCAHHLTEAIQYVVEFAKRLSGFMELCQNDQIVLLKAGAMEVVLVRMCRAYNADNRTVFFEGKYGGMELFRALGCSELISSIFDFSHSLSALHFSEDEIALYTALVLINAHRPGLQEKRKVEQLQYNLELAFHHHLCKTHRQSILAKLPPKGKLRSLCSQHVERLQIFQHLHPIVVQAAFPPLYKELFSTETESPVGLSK

Experiment [18] can be described thus: qHTS assay for small molecule agonists of the antioxidant response element (ARE) signaling pathway measured by Nrf2-dependant transcriptional activity (AID 720636; active = well fitted curve in the direction sought with a large enough effect in the repeat runs; an effect the other way counts as inactive or inconclusive; also: % of control where 0% means no effect). As to conditions: ARE-luc HepG2, Nrf2 luciferase reporter, 16 h; series mostly up to 92.4 µM. A digest of the protocol: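 First, ARE-luc HepG2 cells attached for 6 hr at 37 C in 1% dialyzed FBS medium. Next, compound or DMSO was added and incubated 16 hr. Finally, ONE-Glo reagent was added and luminescence measured after 30 min.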

The nature of experiment [19]: qHTS assay for small molecule agonists of the antioxidant response element (ARE) signaling pathway measured by Nrf2-dependant transcriptional activity - cell viability counter screen (AID 720653; active = well fitted curve in the direction sought with a large enough effect in the repeat runs; an effect the other way counts as inactive or inconclusive; also: % is scaled to controls: 0 for no effect and ±100 for the full control effect). As to conditions: ARE-bla HepG2 viability, CellTiter-Glo ATP luminescence, 16 h; stronger effect = lower value. A digest of the protocol:
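ARE-bla HepG2 cells (2,000/well) rested 5 hrs at 37C/5% CO2, then exposed to compounds in DMSO for 16 hrs. Viability was read in the same wells as intracellular ATP by luminescence, 30 min at room temperature after reagent addition.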

The nature of experiment [20]: qHTS assay for small molecule activators of the p53 signaling pathway (AID 651743; active = well fitted activation curve with a large enough effect in the signal ratio, not every such curve was filed as active; the % refers to the signal ratio; also: % of control where 0% means no effect). The note with it: HCT-116 p53RE-bla, beta-lactamase FRET ratio, 16 h; stronger effect = higher value. A digest of the protocol: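 Cell-based beta-lactamase reporter (p53 response elements, HCT-116 background). After a 5-hour preincubation, cells received compound for 16 hours at 37 C; substrate development ran 2 hours at room temperature.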

Sequence of Voltage-gated inwardly rectifying potassium channel KCNH2 (Homo sapiens) (Q12809 whole entry, looked up): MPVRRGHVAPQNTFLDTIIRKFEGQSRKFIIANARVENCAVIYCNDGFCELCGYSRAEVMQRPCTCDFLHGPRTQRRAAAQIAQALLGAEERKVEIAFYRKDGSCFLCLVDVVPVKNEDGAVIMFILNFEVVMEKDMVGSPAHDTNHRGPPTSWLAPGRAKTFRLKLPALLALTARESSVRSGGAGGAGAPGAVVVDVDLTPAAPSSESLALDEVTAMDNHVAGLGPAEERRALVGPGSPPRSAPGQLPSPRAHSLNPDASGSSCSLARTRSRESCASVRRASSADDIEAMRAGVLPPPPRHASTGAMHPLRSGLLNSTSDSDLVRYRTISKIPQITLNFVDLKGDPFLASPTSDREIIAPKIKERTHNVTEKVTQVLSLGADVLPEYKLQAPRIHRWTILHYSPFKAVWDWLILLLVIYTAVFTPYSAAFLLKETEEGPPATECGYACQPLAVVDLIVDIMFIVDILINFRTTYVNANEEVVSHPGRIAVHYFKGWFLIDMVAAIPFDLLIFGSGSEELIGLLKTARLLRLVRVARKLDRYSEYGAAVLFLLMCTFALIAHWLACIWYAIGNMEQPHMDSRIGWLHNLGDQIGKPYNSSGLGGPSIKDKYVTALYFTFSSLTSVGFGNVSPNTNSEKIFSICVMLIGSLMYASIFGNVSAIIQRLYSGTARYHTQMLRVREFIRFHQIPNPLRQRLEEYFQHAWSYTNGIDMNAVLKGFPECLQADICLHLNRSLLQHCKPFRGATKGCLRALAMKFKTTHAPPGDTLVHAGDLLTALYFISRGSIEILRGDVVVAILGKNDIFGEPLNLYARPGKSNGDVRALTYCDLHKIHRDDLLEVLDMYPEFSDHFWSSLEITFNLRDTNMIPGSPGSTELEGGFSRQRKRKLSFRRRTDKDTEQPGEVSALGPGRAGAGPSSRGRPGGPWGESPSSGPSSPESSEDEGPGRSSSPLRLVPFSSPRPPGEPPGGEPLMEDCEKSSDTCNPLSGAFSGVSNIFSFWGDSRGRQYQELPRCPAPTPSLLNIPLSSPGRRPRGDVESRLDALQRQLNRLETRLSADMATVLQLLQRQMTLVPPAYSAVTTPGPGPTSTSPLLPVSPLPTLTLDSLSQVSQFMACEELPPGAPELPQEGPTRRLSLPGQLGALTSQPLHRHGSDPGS

With `NC(N)=S`, the max response in experiment [1] was -8.98%; in experiment [4], 10%; in experiment [5], 4.07% (inactive); in [12], -4.91% (inactive). In addition, the compound was classed as inactive in experiment [2] and in experiment [3]. In addition, the activity change % (negative = inhibition) in [6] is -6.09% (inactive). Further, the Potency entry in experiment [7], in [8], in [9], in [10] and in experiment [13] was “inactive” throughout. Besides, the activation in [11] is 0.321% (inactive).

Consider `ICCc1ccccc1`, for which the max response was 3.08% in experiment [1]; -3.71% in experiment [4]; 22.3% (inactive) in experiment [5]; -1.29% (inactive) in experiment [12]; 3.37% (inactive) in experiment [19]. Further, the compound was called inactive in experiment [2], in experiment [3] and in experiment [18]. The activity change % (negative = inhibition) in [6] is 3.09% (inactive). Further, the Potency entry in experiment [7], in [8], in [9], in experiment [15], in experiment [10] and in experiment [16] was “inactive” in each case. Moreover, the Potency entry in experiment [17] and in [13] was “inactive” each time. For the same compound, the activation in experiment [14] was -1.75% (inactive).

As for `CC(C)N=C=NC(C)C`, the max response was -13.3% in experiment [1]; 10.7% in experiment [4]; 7.57% (inactive) in experiment [5]; -2.65% (inactive) in experiment [12]; -1% (inactive) in [19]. In addition, the compound was called inactive in [2], in experiment [3] and in experiment [18]. Further, in experiment [6], the activity change % (negative = inhibition) was 1.37% (inactive). In addition, the Potency entry in experiment [8], in experiment [9], in experiment [15], in experiment [10], in experiment [16] and in [17] was “inactive” in each case. For the same compound, in [13], the Potency result is “inactive”. The activation was 1.3% (inactive) in experiment [20], -0.231% (inactive) in [14] and -2.05% (inactive) in experiment [11].

For the compound `Cc1ccc(Br)cc1`, the max response in experiment [1] was 5.91%; in experiment [4], 1.18%; in experiment [5], -0.837% (inactive); in experiment [12] it was -0.752% (inactive); in experiment [19], -9.09% (inactive). In addition, the compound was classed as inactive in experiment [2], in experiment [3] and in [18]. The activity change % (negative = inhibition) in [6] is -9.28% (inactive). The Potency entry in experiment [8], in [9], in [15], in experiment [10], in experiment [17] and in [13] was “inactive” in each case. For the same compound, the activation in experiment [11] was 0.745% (inactive).

Consider `CN(C)CCCCl`, for which the max response in [1] was -11.7%; in [4], -4.19%; in [5], -2.2% (inactive); in experiment [12], -1.33% (inactive); in experiment [19], 19.9% (inactive). The compound was called inactive in [2], in experiment [3] and in experiment [18]. Moreover, in [6], the activity change % (negative = inhibition) was 10.5% (inactive). Moreover, the Potency result in [8], in experiment [9], in experiment [15], in [10] and in experiment [17] was “inactive” each time. The activation was -1.08% (inactive) in experiment [20] and 0.444% (inactive) in [14].

With `C=C(C)C(N)=O`, the max response in [1] was -0.693%; in experiment [4] it was -10.5%; in experiment [5], 23.8% (inactive); in [12] it was -6.13% (inactive); in [19], -10.7% (inactive). In addition, the compound was classed as inactive in experiment [2], in experiment [3] and in [18]. For the same compound, in [6], the activity change % (negative = inhibition) was -24.4% (inactive). In addition, the Potency entry in experiment [8], in experiment [9], in experiment [15], in experiment [10], in experiment [17] and in experiment [13] was “inactive” in each case. In addition, the activation was -0.276% (inactive) in [14] and -1.72% (inactive) in [11].

In the case of `O=C(O)c1ccc(C(=O)O)cc1`, the max response is -16.5% and -21.7% in [1]; -3.66% and -13.6% in [4]; 1.97% (inactive) and -1.47% (inactive) in [5]; -2.31% (inactive) and 0.244% (inactive) in experiment [12]; -2.71% (inactive) and -15.5% (inactive) in [19]. The outcome in [2], in [3] and in [18] was inactive. The Potency result in [7], in experiment [8], in experiment [15], in experiment [10], in experiment [16] and in [17] was “inactive” in each case. In addition, the activation in experiment [20] is -0.449% (inactive) and 6.06% (inactive); in [14] it was 0.423% (inactive) and -1.36% (inactive); in [11], -0.394% (inactive) and -1.3% (inactive).
